Records with an inconclusive call do not appear. The source made the active and inactive calls. Rule for the calls: active = hit-call score of the fitted dose curve at least 0.9, where 1 is the maximum; inconclusive = response in the unintended direction; inactive = score below 0.9.
Target: rat Neonicotinoid receptor (NNR), Chrna7 (gene 25302) (UniProt Q05941)
Sequence (Q05941 whole entry, looked up): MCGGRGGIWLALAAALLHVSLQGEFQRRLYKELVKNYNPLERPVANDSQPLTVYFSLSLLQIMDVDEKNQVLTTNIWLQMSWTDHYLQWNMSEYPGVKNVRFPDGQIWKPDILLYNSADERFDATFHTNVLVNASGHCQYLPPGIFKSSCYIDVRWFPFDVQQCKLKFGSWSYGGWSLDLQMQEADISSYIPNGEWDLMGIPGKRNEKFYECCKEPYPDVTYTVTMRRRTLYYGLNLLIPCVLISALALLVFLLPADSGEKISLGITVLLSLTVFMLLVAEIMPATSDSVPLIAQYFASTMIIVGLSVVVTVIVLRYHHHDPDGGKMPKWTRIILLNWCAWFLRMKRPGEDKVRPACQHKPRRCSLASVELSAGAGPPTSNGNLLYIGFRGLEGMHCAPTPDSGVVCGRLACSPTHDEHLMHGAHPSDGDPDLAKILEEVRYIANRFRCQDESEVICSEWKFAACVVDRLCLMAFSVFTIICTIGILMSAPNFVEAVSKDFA
Assay: NVS_LGIC_rNNR_BungSens: NovaScreen (NVS) Ligand-Gated Ion Channel Assay for rat Neonicotinoid receptor (NNR) (AID 2283315)
Outline: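 Rat cortical membrane preparation incubated 2.5 h with tritiated or iodinated radioligand and test chemical. Bound radioactivity was filtered and counted by scintillation, and displacement was analysed against DMSO.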
In the case of `CC(C)CCO`, the outcome is reported as “inactive”.

Target: rat Vasopressin 1 Receptor (V1), Avpr1a (gene 25107) (UniProt P30560)
Sequence (P30560 whole entry, looked up): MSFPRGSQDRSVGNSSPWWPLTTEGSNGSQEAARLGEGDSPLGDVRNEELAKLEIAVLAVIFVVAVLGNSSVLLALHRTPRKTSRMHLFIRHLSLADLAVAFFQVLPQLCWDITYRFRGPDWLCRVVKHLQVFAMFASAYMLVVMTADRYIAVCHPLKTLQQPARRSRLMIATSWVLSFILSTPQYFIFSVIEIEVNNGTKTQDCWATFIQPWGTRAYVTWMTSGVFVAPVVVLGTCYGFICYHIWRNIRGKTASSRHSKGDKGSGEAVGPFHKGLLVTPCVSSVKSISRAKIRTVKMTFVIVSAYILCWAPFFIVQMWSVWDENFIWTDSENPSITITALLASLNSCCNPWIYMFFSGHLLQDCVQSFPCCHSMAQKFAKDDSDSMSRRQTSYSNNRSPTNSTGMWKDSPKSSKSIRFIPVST
Assay: NVS_GPCR_rV1: NovaScreen (NVS) G Protein-Coupled Receptor Assay for rat Vasopressin 1 Receptor (V1) (AID 2283316)
Procedure: NVS_GPCR_rV1 is a biochemical, single-readout assay that uses extracted gene-proteins from Rat liver membranes in a tissue-based cell-free assay. Measurements were taken 1.5 hours after chemical dosing in a 48-well plate.NVS_GPCR_rV1 is one of one assay component(s) measured or calculated from the NVS_GPCR_rV1 assay. It is designed to make measurements of radioligand binding, a form of binding reporter, as detected with scintillation counting signals by Filter-based radiodetection technology.Data from the assay component NVS_GPCR_rV1 was analyzed into 1 assay endpoint. This assay endpoint, NVS_GPCR_rV1, was analyzed in the positive analysis fitting direction relative to DMSO as the negative control and baseline of activity. Using a type of binding reporter, loss-of-signal activity can be used to understand changes in the binding as they relate to the gene Avpr1a. Furthermore, this assay endpoint can be referred to as a primary readout, because the performed assay has only produced 1 assay endpoint. To generalize the intended target to other relatable targets, this assay endpoint is annotated to the gpcr intended target family, where the subfamily is rhodopsin-like receptor.
Binding assays used specific radioligands (tritiated, iodinated) with non-radioactive competitive displacement ligands in agonist or antagonist protocols (as indicated) and various reference compounds and inhibitors to titrate specific binding to receptors and transporters. Most enzyme assays (CYPs, kinases, phosphatases, proteases, HDACs) used recombinant protein and specific substrates (fluorescence mostly, some colorimetric and radioactive) and inhibitors, followed by a biochemical separation of substrate and product. All assays for the biochemical HTS were initially run in duplicate at a single concentration (10 uM for CYP450 assays and 25 uM for all others). Assay-chemical combinations meeting a pre-defined threshold (e.g., 30% inhibition and other criteria defined below) were then run in singleton concentration-response format with maximum concentration of 20 uM for CYPs and 50 uM for all others. […]
In the case of `CCCN(C1CCN(C(=O)C2CCNCC2)CC1)[C@@H]1CCc2ccc(OC)cc2C1`, the outcome is reported as “inactive”.
In the case of `O=C(CCCCCCCCc1cccnc1)N1CCC(C=C(c2ccccc2)c2ccccc2)CC1`, the outcome is reported as “inactive”.
For `Cc1ccc(N)cc1O`, the outcome was “inactive”.

Target: rat Opioid Receptor, Non-selective Binding, Oprm1 (gene 25601) (UniProt P33535)
Sequence (P33535 whole entry, looked up): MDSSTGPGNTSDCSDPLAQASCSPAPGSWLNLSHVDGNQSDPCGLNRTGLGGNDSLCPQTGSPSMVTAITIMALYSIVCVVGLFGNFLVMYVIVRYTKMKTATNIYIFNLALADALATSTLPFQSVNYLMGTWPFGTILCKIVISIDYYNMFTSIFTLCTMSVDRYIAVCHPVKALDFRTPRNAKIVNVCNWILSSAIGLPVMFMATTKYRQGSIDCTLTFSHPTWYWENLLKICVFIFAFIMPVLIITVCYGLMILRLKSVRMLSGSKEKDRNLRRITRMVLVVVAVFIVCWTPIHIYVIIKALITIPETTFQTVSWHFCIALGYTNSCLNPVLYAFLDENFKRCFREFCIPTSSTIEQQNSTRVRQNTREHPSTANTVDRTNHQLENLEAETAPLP
Assay: NVS_GPCR_rOpiate_NonSelective: NovaScreen (NVS) G Protein-Coupled Receptor Assay for rat Opioid Receptor, Non-selective Binding (AID 2283318)
Outline: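 Filter-based radioligand displacement using rat forebrain membrane preparations, measured 1.5 h post-dosing. Single-concentration duplicate screen at 25 uM, follow-up in concentration series; activity taken as signal loss relative to DMSO.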
In the case of `CCc1cc(SCc2sc(-c3ccc(C(F)(F)F)cc3)nc2CN2CCN(c3ccc(OC)cc3)CC2)ccc1OCC(=O)O`, the outcome is reported as “inactive”.
For `Cc1[nH]cnc1C[C@H]1CCc2c(C)c3ccccc3n2C1=O`, the AC50 was 9.93 µM (active).
With `CC[C@H]1CC[C@H](NCc2cc3c(cc2OC)[C@H]2C[C@H]2C(=O)N3C)[C@H](c2ccccc2)N1` the AC50 was 2.58 µM (active).
With `CCn1nc(Cc2ccccc2)cc1C1CCN(C[C@H]2C[C@H](N(C)[C@@H](C(=O)O)C(C)C)C[C@@H]2c2cccc(F)c2)CC1` the AC50 was 4.11 µM (active).
For `CNS(=O)(=O)c1cc(C(=O)N2CCC(CCN3C4CCC3CC(n3c(C)nc5ccccc53)C4)(c3cccc(F)c3)CC2)c(Cl)cc1F` (stereo unspecified), the AC50 was 10.1 µM (active).
With `CN(C)c1ccc(N=NS(=O)(=O)O)cc1` the AC50 was 31.6 µM (active).
With `O=C(O)CC(O)C(=O)O` (stereo unspecified) the outcome was “inactive”.
In the case of `COc1cccc(-c2ccc(/C=C\CN3CCCCCC3)cc2Cl)c1`, the AC50 is reported as 11.2 µM (active).
With `CCN(C(=O)c1cc(C)cc(OC[C@H](C)Nc2ccncc2)c1)C(C)C` the outcome was “inactive”.

System: NCBI gene 24521
Assay: NVS_IC_rKATPCh: NovaScreen (NVS) Ion Channel Assay for rat Potassium Channel, ATP-Sensitive (KATPCh) (AID 2283319)
Outline: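 Primary duplicate screen at 25 uM, then singleton concentration series to 50 uM maximum, in a rat cortex membrane radioligand displacement assay. Binding measured by filtration and scintillation 2 h post-dose; DMSO baseline.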
In the case of `CCc1cc(SCc2sc(-c3ccc(C(F)(F)F)cc3)nc2CN2CCN(c3ccc(OC)cc3)CC2)ccc1OCC(=O)O`, the AC50 is reported as 35.9 µM (active).
For `CCCCCCCCO`, the outcome was “inactive”.
With `CN(C)c1ccc(N=NS(=O)(=O)O)cc1` the outcome was “inactive”.
For `CCOc1cccc(-n2cc(C(=O)N3CCN(c4cc(C(=O)O)c5ccccc5c4)CC3)nc2-c2ccc(C)cc2)c1`, the AC50 was 21.2 µM (active).

System: not listed separately
Assay: NVS_IC_rCaDHPRCh_L: NovaScreen (NVS) Ion Channel Assay for rat Calcium Channel, Type L, Dihydropyridine Site (CaDHPRCh_L) (AID 2283320)
Outline: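 Rat cortex membrane preparation; dihydropyridine-site radioligand displacement read 1 h post-dose by filtration and scintillation. Primary single-point screen 25 uM in duplicate, then concentration series to 50 uM maximum; DMSO as negative control.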
With `CCOC(=O)c1ccc(C2CCC(NC[C@H](O)COc3ccc(O)c(NS(C)(=O)=O)c3)CC2)cc1` (stereo partly specified) the AC50 was 18.4 µM (active).
In the case of `CCOC(=O)COc1ccc2c(c1)CC(NCC(O)c1cccc(Cl)c1)CC2` (stereo unspecified), the outcome is reported as “inactive”.
With `CCCN(C1CCN(C(=O)C2CCNCC2)CC1)[C@@H]1CCc2ccc(OC)cc2C1` the outcome was “inactive”.
With `CCc1cc(SCc2sc(-c3ccc(C(F)(F)F)cc3)nc2CN2CCN(c3ccc(OC)cc3)CC2)ccc1OCC(=O)O` the AC50 was 15.9 µM (active).
With `Cc1[nH]cnc1C[C@H]1CCc2c(C)c3ccccc3n2C1=O` the AC50 was 1.5 µM (active).
With `O=P(OC(CCl)CCl)(OC(CCl)CCl)OC(CCl)CCl` the AC50 was 6.41 µM (active).
With `CCn1nc(Cc2ccccc2)cc1C1CCN(C[C@H]2C[C@H](N(C)[C@@H](C(=O)O)C(C)C)C[C@@H]2c2cccc(F)c2)CC1` the AC50 was 4.21 µM (active).
For `CNS(=O)(=O)c1cc(C(=O)N2CCC(CCN3C4CCC3CC(n3c(C)nc5ccccc53)C4)(c3cccc(F)c3)CC2)c(Cl)cc1F` (stereo unspecified), the AC50 was 6.97 µM (active).
With `COc1cccc(-c2ccc(/C=C\CN3CCCCCC3)cc2Cl)c1` the AC50 was 0.555 µM (active).
